A short description of assay [1]: NCI Yeast Anticancer Drug Screen. Data for the mec2-1 strain (AID 157). To be noted: S. cerevisiae mec2-1 strain, at 50.0 µM, active compounds read high. In outline:
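Growth inhibition is read against vehicle-treated controls after compound exposure of the mec2-1 yeast strain, which is defective in DNA damage repair or cell cycle control.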

The nature of assay [2]: NCI Yeast Anticancer Drug Screen. Data for the sgs1 mgt1 strain (AID 161).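 Note: 0% = growth of cultures given vehicle only.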 Conditions: S. cerevisiae sgs1 mgt1 strain, at 50.0 µM, active compounds read high. The method in brief: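 Percent growth inhibition was derived by comparing compound-exposed mutant yeast with vehicle-exposed cultures. The strain carries alterations in DNA damage repair.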
Assay [3] is described as follows: NCI Yeast Anticancer Drug Screen. Data for the cln2 rad14 strain (AID 165).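 Note: 0% = growth equal to vehicle treated cultures.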 To be noted: S. cerevisiae cln2 rad14 strain, at 50.0 µM, active compounds read high. In outline: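 Growth inhibition, relative to vehicle-treated controls, is the read-out. The test organism is a yeast strain with defined genetic alterations, cln2 rad14.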
Assay [4] in a line: NCI Yeast Anticancer Drug Screen. Data for the bub3 strain (AID 167). To be noted: S. cerevisiae bub3 mutant strain, at 50.0 µM, active compounds read high. In outline: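 Growth of a checkpoint-deficient yeast mutant is measured after compound exposure. Values represent inhibition relative to vehicle.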
A short description of assay [5]: NCI Yeast Anticancer Drug Screen. Data for the mlh1 rad18 strain (AID 175). To be noted: S. cerevisiae mlh1 rad18 strain growth inhibition; at 50.0 µM; active compounds read high. The method in brief: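 Cells of a genetically altered yeast strain, deficient in DNA damage repair, were treated with compound. Their growth was then compared with that of vehicle-treated cultures to give inhibition.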

A short description of assay [6]: NCI Yeast Anticancer Drug Screen. Data for the rad50 strain (AID 155).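 Note: 0% = growth of vehicle-only cultures of the same strain.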 Conditions: S. cerevisiae rad50 strain growth inhibition; at 50.0 µM; active compounds read high. The method in brief:
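Compounds were tested on a yeast strain with an engineered DNA damage repair alteration; the reported value is growth inhibition normalised to vehicle treatment.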

“And” between values parts separate entries of the source, which are not always exact repeats. Equal entries are not always repeated. About 79,000 compounds went through this panel and 15% of them were active in at least one assay; those are over-represented in the sample as a whole. The source made the active and inactive calls. Cut-off read from the data, not from the text of the source: active = growth inhibition above about 70%; inactive = the rest. Where a SMILES comes first, the peptide text is derived from it. [ ]: non-standard residue; d: D form. ξ: configuration not given here. ξF = NC(Cc1ccccc1)C(=O)O

As for `C=C1C2CCC3C4(C)CCCC(C)(C(=O)O)C4CCC3(C2)C1OC(=O)/C(C)=C/C` (stereo not given), the growth inhibition in assay [1] was 4.85% (inactive); in assay [2] it was -7.05% (inactive); in assay [3] it was 25.1% (inactive); in assay [4], 0.75% (inactive); in assay [5], -59.4% (inactive).

Regarding `CCC(=O)N/N=C/C=N/NC(=O)c1ccncc1`, the growth inhibition was -31.8% (inactive) in assay [1] and -7.25% (inactive) in assay [5].

As for `O=C(/C=N/O)Nc1cc(Cl)ccc1Cl`, the growth inhibition is 15.4% (inactive) in assay [1] and 17.3% (inactive) in assay [5].

With `COc1ccc(/C=C/C(=O)c2ccc(Cl)cc2)c(OC)c1`, the growth inhibition is 20.5% (inactive) in assay [6] and 8.75% (inactive) in assay [5].

In the case of `COC(=O)C(=O)C(C(=O)C(=O)Nc1ccccc1C(C)=O)c1nc2ccc(C(=O)c3ccccc3)cc2[nH]c1=O` (stereo not given), the growth inhibition in assay [1] was -6.6% (inactive); in assay [2] it was 33.6% (inactive); in assay [3], 28.6% (inactive); in assay [4], 5.25% (inactive); in assay [5], 24.5% (inactive).

With `CC(/C=N/N1C(=O)c2ccccc2C1=O)c1ccccc1` (stereo not given), the growth inhibition is 12.8% (inactive) in assay [6] and -10.8% (inactive) in assay [5].

For `CC1=NN(c2ccccc2)C(=O)C1CCC#N` (stereo not given), the growth inhibition in assay [6] was 10.6% (inactive); in assay [5] it was 31.4% (inactive).

`COC(=O)c1ccc(NC(=O)O/N=C(\Cl)C(C)C)cc1`: the growth inhibition in assay [1] was -20.7% (inactive); in assay [2], 59.7% (inactive); in assay [3], 8.85% (inactive); in assay [4] it was 34.1% (inactive); in assay [5] it was 0.75% (inactive).

Consider `CCn1c(C)nc2cc(S(=O)(=O)CS(C)(=O)=O)ccc21`, for which the growth inhibition was 17% (inactive) in assay [6] and 19.8% (inactive) in assay [5].

Consider `Clc1nc(Oc2ccccc2)nc(-c2cn(-c3ccccc3)c3ccccc23)n1`, for which the growth inhibition in assay [1] is -12.6% (inactive); in assay [5], -6.35% (inactive).

Consider `O=C(O)C(O)C(O)C(OC1OC(CO)C(O)C(O)C1O)C(O)CO.O=C(O)C(O)C(O)C(OC1OC(CO)C(O)C(O)C1O)C(O)CO.[NH-]C1CCCCC1[NH-].[Pt+2]` (stereo not given), for which the growth inhibition in assay [5] was -63.5% (inactive).

In the case of `CCOc1ccc(/C=N/NS(=O)(=O)c2ccc(C)cc2)cc1`, the values for the growth inhibition in assay [1] and in assay [5] were -34.5% (inactive) and -8.2% (inactive), respectively.

Turning to `CC(=N/N=C/c1ccccn1)/C(C)=N/N=C(C)/C(C)=N/N=C(C)/C(C)=N/N=C(C)/C(C)=N\N=C\c1ccccn1`, the growth inhibition in assay [2] is 4.05% (inactive); in assay [3], 16.7% (inactive); in assay [4], 8.15% (inactive); in assay [5] it was -21.6% (inactive).

Consider `O=C(O)C(=O)C(O)C(O)C(O)CO.O=C(O)C(=O)C(O)C(O)C(O)CO.[NH-]C1CCCCC1[NH-].[Pt+2]` (stereo not given), for which the growth inhibition in assay [5] is -53.1% (inactive).

Take `C=CN1C(=O)N(C=C)C(C)(CC(C)C)C1=O` (stereo not given): the growth inhibition in assay [1] was -5.55% (inactive); in assay [5] it was 15.8% (inactive).

In the case of `CC(=O)c1cccc(OCc2ccccc2)c1`, the growth inhibition is 2.75% (inactive) in assay [1] and 8.4% (inactive) in assay [5].

In the case of `NC(=O)C(=O)N/N=C/c1ccc2c(c1)CCC2`, the growth inhibition in assay [1] was -10.9% (inactive); in assay [5] it was 8.3% (inactive).

Turning to `NC(Cc1ccccc1)C(=O)NCC(=O)NCC(=O)O` (stereo not drawn) (H-[ξF]-Gly-Gly-OH), the growth inhibition was -1.35% (inactive) in assay [1] and 4.55% (inactive) in assay [5].

As to `Cc1c(CNc2ccc(C(=O)NC(CC(=O)O)C(=O)O)cc2)ccc2nc(N)nc(N)c12` (stereo not given), the growth inhibition in assay [2] was 47.8% (inactive); in assay [3], 9.35% (inactive); in assay [4] it was 16.4% (inactive).

In the case of `CCOC(=O)C(C)Oc1ccccc1[N+](=O)[O-]` (stereo not given), the growth inhibition in assay [1] is -41.2% (inactive); in assay [5], -15.8% (inactive).

Turning to `COc1ccc(N=c2ssc(SC)c2-c2ccccc2)cc1`, the growth inhibition in assay [1] was -11.4% (inactive); in assay [5], -0.8% (inactive).

Turning to `N=C(N)c1ccc(N=NNc2ccc(C(=N)N)cc2)cc1`, the growth inhibition in assay [5] is 84% (active).

Take `CCCN(CCC)CCC(=O)OCC`: the growth inhibition is -29.2% (inactive) in assay [1] and -10.9% (inactive) in assay [5].

On to `[Cl][Sn]([CH2][Sn]([Cl])([c]1ccccc1)[c]1ccccc1)([c]1ccccc1)[c]1ccccc1`, for which the growth inhibition in assay [5] is 82.2% (active).

For `O=C1C2C3C=CC(C2C(=O)N1CO)C1C2C(=O)N(CO)C(=O)C2C31` (stereo not given), the growth inhibition in assay [5] is 2.2% (inactive).

For `N#CCS(=O)(=O)c1cccc[n+]1[O-]`, in assay [5], the growth inhibition was -37.5% (inactive).

With `COC(=O)CCNCc1ccccc1`, the growth inhibition in assay [1] was -41.6% (inactive); in assay [5], 10.4% (inactive).

Regarding `Nc1n[nH]c(=S)n1-c1ccc(Cl)cc1`, the growth inhibition in assay [5] was -13% (inactive).

For `N#C/C(=C1C=C/C(=N/O)C(Br)=C/1)c1ccccc1`, the figures for the growth inhibition in assay [1] and in assay [5] were 13.2% (inactive) and 22% (inactive), respectively.

For the molecule `Nc1ccc2ccc(N)cc2c1`, in assay [5], the growth inhibition is -33.1% (inactive).

On to `CC(C)n1c2c([n+](C)c1/C=C/c1ccccc1)C(=O)c1ccccc1C2=O`, for which the growth inhibition is 89.9% (active) in assay [2], 88.9% (active) in assay [3] and 50.4% (inactive) in assay [4].

In the case of `COc1ccc(C(CCl)(CCl)c2ccc(OC)c(N)c2)cc1N`, the results for the growth inhibition in assay [1] and in assay [5] were 14% (inactive) and 28.6% (inactive), respectively.

Consider `COc1ccc(C(C#N)N2CCCC2)cc1` (stereo not given), for which the growth inhibition in assay [1] was -37.9% (inactive); in assay [5] it was -9.75% (inactive).

Take `CC(C)c1cc(C(=O)O)c(O)c(C(C)C)c1.CC(C)c1cc(C(=O)O)c(O)c(C(C)C)c1.[Cu]`: the growth inhibition in assay [5] is 54.6% (inactive).

As to `N=C(N)c1ccc(N=Nc2c(O)ccc3cc(O)ccc23)cc1`, in assay [5], the growth inhibition was -27.5% (inactive).

`[Br][Sn]([CH2][Sn]([Br])([c]1ccccc1)[c]1ccccc1)([c]1ccccc1)[c]1ccccc1`: in assay [5], the growth inhibition is 81.8% (active).

With `CN(C)c1ccc2c(Nc3ccc(NS(C)(=O)=O)cc3)c3ccc(N(C)C)cc3nc2c1`, in assay [5], the growth inhibition is 65.6% (inactive).

Regarding `CC(=O)NC(C(=O)O)C(C)C.CC(=O)NC(C(=O)O)C(C)C.[NH-]C1CCCCC1[NH-].[Pt+2]` (stereo not given), the growth inhibition in assay [5] was 7.05% (inactive) and 50% (inactive).

For the molecule `Nc1nc([Se]c2nc(N)nc3c2ncn3C2OC(CO)C(O)C2O)c2ncn(C3OC(CO)C(O)C3O)c2n1` (stereo not given), the growth inhibition in assay [5] was -32.2% (inactive).

Consider `C[n+]1ccccc1/C=C/c1cccc(O)c1`, for which the growth inhibition in assay [1] is -19.9% (inactive); in assay [5] it was 17.8% (inactive).

Turning to `OCCOCCOCCOCCO`, the growth inhibition in assay [3] was -48.1% (inactive).

Consider `O=C1CCCCCC2=NC12` (stereo not given), for which, in assay [5], the growth inhibition is -25.6% (inactive).

Regarding `CCOC(=O)CC(=O)c1ccccc1`, the growth inhibition was 8.9% (inactive) and -0.85% (inactive) in assay [2]; 10.8% (inactive) and 11.1% (inactive) in assay [3].

Consider `O=[N+]([O-])c1ccc2nc3c4ccccc4c4ccccc4c3nc2c1`, for which the figures for the growth inhibition in assay [1] and in assay [5] were -1.1% (inactive) and 3.65% (inactive), respectively.

For `COc1ccc(-c2cc(=O)c3c(O)cccc3o2)cc1`, the figures for the growth inhibition in assay [1] and in assay [5] were -37.1% (inactive) and -1.35% (inactive), respectively.

Consider `O=C(/C(=N/N=C\c1ccc([N+](=O)[O-])cc1)c1ccccc1)c1ccccc1`, for which the growth inhibition in assay [1] is -18.4% (inactive); in assay [5], -1.25% (inactive).

As to `NCCSC(C[N+](=O)[O-])c1ccccc1Cl` (stereo not given), the growth inhibition in assay [5] is 87.4% (active).

These data come from PubChem BioAssay (NCI).
